From PubChem BioAssay (NCATS)
Some of the results follow. Entries that show only a call come without a potency. Results filed as inconclusive are left out. The source made the active and inactive calls. Unless noted, calls come from the whole dose curve; as a rule, active = well fitted curve in the direction sought with a large enough effect; inconclusive = small, poorly fitted or top-dose-only effect, or another doubt; inactive = no such curve, though single readings can be large; an effect the other way counts as inactive or inconclusive.

Experiments:
[1] = tested on: HIV-1 nucleocapsid protein NCp7 (binding to TG oligonucleotide); assay: HIV Nucleocapsid (AID 346; call rule not given here;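 note: potency is the fitted concentration of half-maximal effect; potency is for inhibitors that block NC binding and lower polarization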); conditions: HIV-1 NC / fluorescein-TGTGTGTG probe, fluorescence polarization
Method in brief: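 NCp7 100 nM + fluorescein TG4xF 10 nM; Hepes pH 7.5/250mM NaCl/1uM ZnCl2/0.004% PEG 20000; 1 hr RT; FP, 45 s exposure; oligo-only wells as negative control.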

[2] = Counterscreen for APE1 Inhibitors: Fluorescent Dye Displacement Assay (AID 2564); conditions: DNA fluorescent dye displacement counterscreen, fluorescence; series mostly up to 28.5 µM;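 note: loss of thiazole orange fluorescence as the dye is displaced from duplex DNA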
Method in brief: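 Reaction mixture of 250 nM Thiazole Orange and 50 nM double-stranded abasic-site DNA was dispensed, compounds were pin-transferred, and fluorescence was read at endpoint (480 nm ex, 540 nm em). Reduced fluorescence indicated dye displacement by DNA binding.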

[3] = biological target: Endonuclease 4 (Escherichia coli (strain K12)) (UniProt P0A6C1); assay: Counterscreen for APE1 Inhibitors: qHTS Assay for Inhibitors of Endonuclease IV (AID 2565); conditions: E. coli Endo IV, fluorogenic AP-site DNA cleavage; series mostly up to 27.1 µM
Method in brief: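 Read-out: fluorescence rise (ex 525/em 598 nm) from incision of a TAMRA/BHQ-2 double-stranded THF abasic-site substrate (50 nM), measured kinetically; third-minus-first read difference gave reaction progress. Enzyme 2 nM.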

[4] = biological target: DNA repair nuclease/redox regulator APEX1 (Homo sapiens) (UniProt P27695); assay: Confirmation qHTS Assay for Inhibitors of the Human Apurinic/apyrimidinic Endonuclease 1 (APE1) (AID 2572); conditions: purified APE1, fluorogenic abasic-site DNA cleavage; note: potency is the fitted concentration of half-maximal effect; nearly all actives have a fitted effect of over 30% in size
Chain of DNA repair nuclease/redox regulator APEX1 (Homo sapiens) (P27695 whole entry, looked up): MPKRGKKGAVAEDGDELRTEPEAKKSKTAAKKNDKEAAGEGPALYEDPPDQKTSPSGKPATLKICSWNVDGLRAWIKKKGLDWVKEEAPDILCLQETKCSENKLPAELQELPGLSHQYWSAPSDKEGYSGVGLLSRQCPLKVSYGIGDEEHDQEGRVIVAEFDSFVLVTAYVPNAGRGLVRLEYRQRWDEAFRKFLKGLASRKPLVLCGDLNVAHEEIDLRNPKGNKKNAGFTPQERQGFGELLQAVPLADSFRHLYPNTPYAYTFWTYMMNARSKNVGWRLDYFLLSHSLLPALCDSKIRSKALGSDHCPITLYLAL
Method in brief: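 APE1 preincubated 15 min RT with compound; 50 nM TAMRA/BHQ-2 THF-abasic duplex added; kinetic fluorescence, 3 reads at 60 s intervals, Ex 525/Em 598; progress = read 3 minus read 1.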

[5] = biological target: DNA repair nuclease/redox regulator APEX1 (Homo sapiens) (UniProt P27695); assay: qHTS FP-Based Assay for Inhibitors of the Human Apurinic/apyrimidinic Endonuclease 1 (APE1) (AID 2573); conditions: APE1 binding to TAMRA-labelled double-stranded DNA, fluorescence polarization displacement; series mostly up to 28.5 µM
Description: The apurinic/apyrimidinic endonuclease APE1 is the primary mammalian enzyme responsible for the removal of abasic (or AP) sites in DNA and functions centrally in the base excision DNA repair (BER) pathway. […] Thus, targeting APE1 could improve the efficacy of current treatment paradigms by promoting selective sensitization or protection of diseased and normal cells, respectively.
In order to gain insight into the mode of action of confirmed APE1 inhibitors, we implemented a miniaturized fluorescence polarization assay designed to report on compounds which competitively displace ds-DNA substrate. The fluorescence polarization assay has been implemented in 384- and 1536-well format for binding of TAMRA-labeled double-stranded DNA probe not containing a quencher. The binding of protein to DNA is inhibited by ATA, a general inhibitor of APE1 activity.
See also related primary fluorogenic assay (AID 2517). […]
Three uL of enzyme were dispensed to 1536-well Greiner black solid bottom plates. […] The plates were immediately transferred into ViewLux High-throughput CCD imager (Perkin-Elmer) in order to measure the reaction progress in kinetic mode (three reads every 60 seconds) using 525 nm excitation and 598 nm emission fluorescence protocol. The fluorescence intensity difference between the third and the first time points was used to compute reaction progress.

[6] = biological target: Lethal(3)malignant brain tumor-like protein 1 (Homo sapiens) (UniProt Q9Y468); assay: qHTS Assay for the Inhibitors of L3MBTL1: Hit Validation (AID 540279); conditions: L3MBTL1 methyl-lysine binding inhibition, biochemical qHTS; note: potency is the fitted concentration of half-maximal effect; nearly all actives have a fitted effect of over 70% in size
Chain of Lethal(3)malignant brain tumor-like protein 1 (Homo sapiens) (Q9Y468 whole entry, looked up): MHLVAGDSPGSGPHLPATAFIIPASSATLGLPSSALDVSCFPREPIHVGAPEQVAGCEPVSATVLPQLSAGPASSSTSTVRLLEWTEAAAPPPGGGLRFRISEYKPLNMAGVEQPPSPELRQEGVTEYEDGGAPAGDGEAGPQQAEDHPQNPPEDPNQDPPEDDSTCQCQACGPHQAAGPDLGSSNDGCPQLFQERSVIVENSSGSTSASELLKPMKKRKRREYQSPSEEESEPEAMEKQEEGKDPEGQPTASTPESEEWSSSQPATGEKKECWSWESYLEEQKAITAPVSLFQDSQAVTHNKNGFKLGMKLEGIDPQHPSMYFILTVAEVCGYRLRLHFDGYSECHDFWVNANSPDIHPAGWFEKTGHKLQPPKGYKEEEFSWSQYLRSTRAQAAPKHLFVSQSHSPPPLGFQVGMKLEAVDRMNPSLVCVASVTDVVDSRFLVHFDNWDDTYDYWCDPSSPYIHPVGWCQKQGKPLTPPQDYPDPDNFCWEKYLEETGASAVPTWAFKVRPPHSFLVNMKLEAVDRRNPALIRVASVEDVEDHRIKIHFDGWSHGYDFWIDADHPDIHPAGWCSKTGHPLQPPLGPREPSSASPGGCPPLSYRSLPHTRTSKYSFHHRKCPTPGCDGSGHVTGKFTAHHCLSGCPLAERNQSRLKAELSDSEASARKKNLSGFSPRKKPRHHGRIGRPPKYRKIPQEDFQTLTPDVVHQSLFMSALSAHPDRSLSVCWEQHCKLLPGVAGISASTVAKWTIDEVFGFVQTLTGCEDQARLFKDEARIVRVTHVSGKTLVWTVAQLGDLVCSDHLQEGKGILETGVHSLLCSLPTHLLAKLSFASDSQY
Method in brief: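 L3MBTL1 (50 nM final) preformed 30 min with biotinylated H3(1-15)K9me1 peptide (75 nM), then compound 30 min at room temperature. Streptavidin donor and nickel chelate acceptor AlphaScreen beads (10 ug/mL each final) added for 30 min before read.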

[7] = biological target: DNA polymerase iota (Homo sapiens) (UniProt Q9UNA4); assay: qHTS for Inhibitors of Polymerase Iota: Confirmatory Assay for Cherry-picked Compounds (AID 720496); conditions: Pol iota primer extension, TAMRA/BHQ fluorescence; note: potency is the fitted concentration of half-maximal effect
Chain of DNA polymerase iota (Homo sapiens) (Q9UNA4 whole entry, looked up): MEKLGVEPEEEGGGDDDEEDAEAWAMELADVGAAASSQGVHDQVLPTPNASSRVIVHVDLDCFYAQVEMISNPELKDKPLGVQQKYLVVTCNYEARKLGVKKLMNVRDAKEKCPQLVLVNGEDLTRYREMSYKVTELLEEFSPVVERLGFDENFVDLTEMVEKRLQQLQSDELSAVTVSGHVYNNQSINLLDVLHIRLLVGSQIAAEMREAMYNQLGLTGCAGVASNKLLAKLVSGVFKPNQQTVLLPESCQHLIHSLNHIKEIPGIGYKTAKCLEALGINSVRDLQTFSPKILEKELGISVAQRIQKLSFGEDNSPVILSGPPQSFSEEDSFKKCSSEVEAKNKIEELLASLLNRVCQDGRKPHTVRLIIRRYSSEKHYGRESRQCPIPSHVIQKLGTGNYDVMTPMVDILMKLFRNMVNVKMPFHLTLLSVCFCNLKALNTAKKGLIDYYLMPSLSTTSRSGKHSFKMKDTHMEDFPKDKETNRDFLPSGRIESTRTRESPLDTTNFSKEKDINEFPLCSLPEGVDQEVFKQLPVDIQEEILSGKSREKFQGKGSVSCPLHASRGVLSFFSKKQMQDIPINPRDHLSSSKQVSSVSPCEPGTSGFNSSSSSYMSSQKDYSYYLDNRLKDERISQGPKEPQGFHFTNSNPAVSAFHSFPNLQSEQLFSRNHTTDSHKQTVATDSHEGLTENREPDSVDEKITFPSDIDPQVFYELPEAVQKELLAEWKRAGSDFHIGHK
Method in brief: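 Enzyme (10 nM Pol iota) and compound sit together for 15 min at room temperature. Adding annealed primer/TAMRA-reporter/BHQ-2-template substrate, 50 nM final, starts the reaction, which is followed by fluorescence over 10 min.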

[8] = biological target: DNA polymerase eta (Homo sapiens) (UniProt Q9Y253); assay: qHTS for Inhibitors of Polymerase Eta: Confirmatory Assay for Cherry-picked Compounds (AID 720502); conditions: Pol eta primer extension, TAMRA/BHQ fluorescence, 10 min; note: potency is the fitted concentration of half-maximal effect
Chain of DNA polymerase eta (Homo sapiens) (Q9Y253 whole entry, looked up): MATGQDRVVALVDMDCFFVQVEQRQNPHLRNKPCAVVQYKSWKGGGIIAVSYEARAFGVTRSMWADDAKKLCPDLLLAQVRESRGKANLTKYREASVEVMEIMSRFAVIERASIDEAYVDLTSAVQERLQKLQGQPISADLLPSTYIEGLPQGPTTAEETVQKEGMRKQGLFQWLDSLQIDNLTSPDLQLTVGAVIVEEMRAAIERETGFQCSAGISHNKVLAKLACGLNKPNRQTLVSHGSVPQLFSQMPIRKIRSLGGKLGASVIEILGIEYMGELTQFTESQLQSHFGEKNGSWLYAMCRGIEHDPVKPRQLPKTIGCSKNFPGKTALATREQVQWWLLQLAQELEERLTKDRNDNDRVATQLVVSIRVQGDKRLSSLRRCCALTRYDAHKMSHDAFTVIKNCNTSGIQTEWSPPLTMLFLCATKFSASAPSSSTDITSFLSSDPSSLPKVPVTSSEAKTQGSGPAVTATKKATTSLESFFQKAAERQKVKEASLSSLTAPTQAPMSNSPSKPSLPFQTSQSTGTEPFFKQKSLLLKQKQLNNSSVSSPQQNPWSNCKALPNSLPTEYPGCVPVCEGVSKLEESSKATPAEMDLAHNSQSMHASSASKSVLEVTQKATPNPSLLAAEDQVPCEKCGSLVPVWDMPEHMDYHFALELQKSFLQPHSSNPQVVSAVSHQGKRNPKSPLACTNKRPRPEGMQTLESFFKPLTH
Method in brief: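 Plates with 10 nM enzyme and compound stood 15 min at room temperature before substrate addition (50 nM final). Displacement of the TAMRA reporter from the BHQ-2 template was tracked for 10 min.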

[9] = qHTS Assay for Inhibitors of Fructose-1,6-bisphosphate Aldolase from Giardia Lamblia: Giardia lamblia growth inhibition (AID 2785); conditions: Giardia lamblia trophozoite growth inhibition; series mostly up to 57.5 µM; note: nearly all actives have a fitted effect of over 70% in size
Method in brief: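 G. lamblia WB trophozoites (100 cells/well) were grown with compound at 37C for 48 h in modified TYI-S-33 medium, pH 7.0. Growth was measured by ATPlite luminescence after 20 min at room temperature.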

[10] = qHTS Assay for Inhibitors of Fructose-1,6-bisphosphate Aldolase from Giardia Lamblia: Mammalian cellular toxicity (AID 2786); conditions: mammalian cell viability counter-screen; series mostly up to 57.5 µM;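 note: compound exposure lasted 48 h before reading; nearly all actives have a fitted effect of over 60% in size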
Method in brief: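 CHO cells seeded at 250 cells/well with pin-tool-added compound, incubated 48 h at 37 °C, 5% CO2. Viability read as ATP content by ATPlite luminescence after 20 min.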

[11] = biological target: Fructose-bisphosphate aldolase (Giardia intestinalis (strain ATCC 50803 / WB clone C6)) (UniProt A8B2U2); assay: qHTS Assay for Inhibitors of Fructose-1,6-bisphosphate Aldolase from Giardia Lamblia: Primary screen confirmation (AID 2787); conditions: purified Giardia aldolase enzyme activity; series mostly up to 57.5 µM;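 note: aldolase product measured through coupled diaphorase step turning resazurin into fluorescent resorufin; nearly all actives have a fitted effect of over 45% in size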
Chain of Fructose-bisphosphate aldolase (Giardia intestinalis (strain ATCC 50803 / WB clone C6)) (A8B2U2 whole entry, looked up): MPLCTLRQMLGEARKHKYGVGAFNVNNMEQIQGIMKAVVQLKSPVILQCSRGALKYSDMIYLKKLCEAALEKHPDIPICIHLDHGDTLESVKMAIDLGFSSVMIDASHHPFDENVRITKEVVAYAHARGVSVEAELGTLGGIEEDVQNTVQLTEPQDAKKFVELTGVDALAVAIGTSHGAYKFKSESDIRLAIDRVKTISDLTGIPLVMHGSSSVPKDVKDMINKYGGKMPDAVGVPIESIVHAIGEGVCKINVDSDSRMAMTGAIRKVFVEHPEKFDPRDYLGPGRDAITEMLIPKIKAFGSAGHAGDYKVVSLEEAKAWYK
Method in brief: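 FBPA (40 nM in enzyme reagent, with 30 uM ZnCl2) was preincubated 10 min at RT with compound up to 57.5 uM final. Substrate plus coupled detection system was then added, and fluorescence (525/598 nm) was read after 20 min at RT.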

[12] = biological target: Fructose-bisphosphate aldolase A (Oryctolagus cuniculus) (UniProt P00883); assay: qHTS Assay for Inhibitors of Fructose-1,6-bisphosphate Aldolase from Giardia Lamblia: Rabbit FBPA Selectivity (AID 2794); conditions: Rabbit muscle FBPA enzyme inhibition, selectivity counter-screen; series mostly up to 57.5 µM; note: nearly all actives have a fitted effect of over 60% in size
Chain of Fructose-bisphosphate aldolase A (Oryctolagus cuniculus) (P00883 whole entry, looked up): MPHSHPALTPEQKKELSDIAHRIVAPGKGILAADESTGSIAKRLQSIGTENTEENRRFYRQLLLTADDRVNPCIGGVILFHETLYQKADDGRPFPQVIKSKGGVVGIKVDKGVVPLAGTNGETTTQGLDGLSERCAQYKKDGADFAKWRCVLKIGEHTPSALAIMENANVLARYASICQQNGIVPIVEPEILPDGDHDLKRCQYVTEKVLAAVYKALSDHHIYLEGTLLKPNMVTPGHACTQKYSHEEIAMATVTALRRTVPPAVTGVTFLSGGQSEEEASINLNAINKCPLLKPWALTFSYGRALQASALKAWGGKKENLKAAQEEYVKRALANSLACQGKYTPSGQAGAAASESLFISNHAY
Method in brief: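 Selectivity counter-screen using rabbit Class I FBPA in a coupled enzyme system with fluorescent detection (ex 525 nm/em 598 nm). Compounds at up to 57.5 uM final were preincubated 10 min at RT with coupling enzymes, then substrate/detection reagent added for 20 min at RT.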

[13] = qHTS Assay for Inhibitors of Fructose-1,6-bisphosphate Aldolase from Giardia Lamblia: Coupling assay counterscreen confirmation (AID 2795); conditions: GAPDH coupling enzyme counterscreen, biochemical; series mostly up to 57.5 µM; note: nearly all actives have a fitted effect of over 55% in size
Method in brief: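 Activity against the detection chain, not aldolase, was measured using glyceraldehyde-3-phosphate with GAPDH-based coupling and AmpLite Red. Final compound levels ran up to 57.5 uM; signal was read by fluorescence after 20 min at RT.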

Compound: O=c1c(-c2cccs2)nc2cncnc2n1C1CC1
- Potency [1]: > 20 µM (inactive)

Compound: Cc1c(C(=O)O)cccc1-n1c(C)cc(/C=C2\C(=O)NC(=O)N(c3ccc4c(c3)OCO4)C2=O)c1C
- Potency [2]: inactive
- Potency [3]: inactive
- Potency [4]: 12.6 µM (active)
- outcome [5]: inactive
- Potency [6]: 1.68 µM (active)
- Potency [7]: 15 µM (active)
- Potency [8]: 8.49 µM (active)

Compound: COc1ncc2nc(-c3ccc(Cl)cc3)c(=O)n(-c3ccccc3)c2n1
- Potency [1]: > 20 µM (inactive)

Compound: CCCCC(=O)N/N=C/c1c(O)n(-c2ccccc2)c(=O)[nH]c1=O
- outcome [9]: inactive
- outcome [10]: inactive
- outcome [11]: inactive
- outcome [12]: inactive
- outcome [13]: inactive

Compound: COc1ccccc1CN1CCN(C(=O)Cc2ccccc2)CC1
- outcome [9]: inactive
- outcome [10]: inactive
- outcome [11]: inactive
- outcome [12]: inactive
- outcome [13]: inactive
